D2 ag-1 = Beta-Arrestin HTS for Positive Allosteric Modulators of the Human D2 Dopamine Receptor: Agonists. D(2) dopamine receptor (Homo sapiens), P14416. DiscoveRx PathHunter D2 beta-arrestin, luminescence, 90 min; 100% = 57 uM dopamine signal. activation, % (test concentration not listed). actives 0.084% (n = 360,000); in the data active = activation above about 40%; inconclusive = between about 15% and that limit
Target sequence (P14416 whole entry, looked up): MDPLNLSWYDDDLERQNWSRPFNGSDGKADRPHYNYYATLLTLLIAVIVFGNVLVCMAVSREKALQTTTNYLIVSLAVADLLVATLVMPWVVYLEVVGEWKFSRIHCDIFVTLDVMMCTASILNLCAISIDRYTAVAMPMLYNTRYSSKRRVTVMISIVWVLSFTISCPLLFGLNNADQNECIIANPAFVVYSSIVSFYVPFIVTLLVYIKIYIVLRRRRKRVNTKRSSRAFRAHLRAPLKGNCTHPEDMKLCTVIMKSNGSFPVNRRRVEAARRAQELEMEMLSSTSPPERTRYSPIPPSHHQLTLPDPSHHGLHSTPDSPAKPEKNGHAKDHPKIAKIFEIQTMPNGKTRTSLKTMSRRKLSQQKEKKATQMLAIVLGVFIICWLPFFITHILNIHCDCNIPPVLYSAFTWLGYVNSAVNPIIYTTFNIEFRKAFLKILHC
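Agonist mode: compounds alone added to overnight-plated D2 PathHunter cells for 90 min at 37 C, with 57 uM final dopamine (EC100) defining full response. Beta-arrestin recruitment detected by chemiluminescent reagent, read after 1 h at ambient temperature.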
D2 PAM-1 = Beta-Arrestin HTS for Positive Allosteric Modulators of the Human D2 Dopamine Receptor: Potentiators | potentiation, % (no concentration beside the values) | actives 0.23% (n = 360,000) | DiscoveRx D2 beta-arrestin cells, luminescence, 90 min; 100% = 57 uM dopamine signal | D(2) dopamine receptor (Homo sapiens), P14416; in the data active = potentiation above about 50%; inconclusive = mostly about 30% to 49%
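PathHunter beta-arrestin assay in DiscoveRx D2 cells. Compounds were added with an EC20 of dopamine (50 nM final) for 90 min at 37 deg C. Luminescence was read 1 h after detection reagent, with 57 uM dopamine as the EC100 control.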
D2 PAM-2 = HTS Assay for Positive Allosteric Modulators of the Human D2 Dopamine Receptor: Primary Screen for Potentiators. AID 485347, 2010. HEK293 T-REx D2, calcium flux, EC20 dopamine potentiation. actives 0.34% (n = 340,000). potentiation, % at 10 µM. D(2) dopamine receptor (Homo sapiens), P14416;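 active = potentiation over 3 SD above the plate norm, cut at about 30% in these data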; also: 0% is about no effect
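Potentiation of an EC20 dopamine calcium response measured kinetically over 180 s, after a preceding 180 s compound-only read flagging agonists. Cells: inducible Hek293 Trex D2 line, 4000/well, cultured overnight at 30 C before dye loading.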
D2 ag-2 = HTS Assay for Allosteric Agonists of the Human D2 Dopamine Receptor: Primary Screen for Agonists; D(2) dopamine receptor (Homo sapiens), P14416; HEK293 T-REx D2 cells, calcium flux agonist mode; activation, % at 2 µM; actives 0.53% (n = 340,000);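 active = activation over 3 SD above normal in the single-dose calcium agonist read, cut at about 30% in these data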; also: 0% is about no effect
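In this primary screen, compounds producing a positive calcium signal within 180 s of addition to tetracycline-induced, force-coupled HEK293 Trex D2 cells are flagged; cells are dye-loaded with a no-wash calcium kit beforehand.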
D2 antagonist = HTS Assay for Allosteric Antagonists of the Human D2 Dopamine Receptor: Primary Screen for Antagonists | inhibition, % at 10 µM | HEK293 TREx D2 cells, calcium flux, dopamine EC80 | actives 2% (n = 340,000); in the data active = inhibition above about 30%; inactive = below that, where a call was filed; also: 0% is about no effect
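Measurement of antagonist activity uses fluorescent calcium dye in inducible HEK293 T-REx D2 cells: 10 s baseline, compound addition with 180 s read, EC80 dopamine addition with a further 180 s read.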
D3 ag = qHTS of D3 Dopamine Receptor Agonist: D3 Dopamine Receptor B-arrestin Agonist Confirmatory Assay. shares compounds with D2 ag-2. DiscoveRx D3 beta-arrestin cells, luminescence, 90 min. Potency, µM (highest dose often 76.9 µM), without a hit: top-dose activation, hits mostly activators. actives 4% (n = 2,300);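 also: potency is read from the fitted curve at half-maximal effect; 100% = dopamine control response; nearly all actives have a fitted effect of over 70% in size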
D2 ag-3 = qHTS of D3 Dopamine Receptor Agonist: D2 Dopamine Receptor B-arrestin Agonist Counterscreen; shares compounds with D2 ag-2; DiscoveRx PathHunter D2 beta-arrestin, luminescence, 90 min; response scale: percent relative to full dopamine signal; Potency, µM (highest dose often 76.9 µM), for inactives: at the top dose activation, most hits filed as activators; actives 5.9% (n = 2,300); AID 720507, 2013; also: potency is read from the fitted curve at half-maximal effect; % of control where 0% means no effect; nearly all actives have a fitted effect of over 70% in size
* hit, by the source's call. An excerpt weighted towards active compounds, which were near 2.4% of everything screened. Unless noted, calls follow the shape of the dose curve; as a rule, active = well fitted activation curve with a large enough effect; inconclusive = small, poorly fitted or top-dose-only effect; inactive = flat fitted curve, though single readings scatter.

Screening O=C(N1CCOCC1)n1nnc2ccccc21 returned D2 ag-1 -0.6, D2 PAM-1 -1.6, D2 PAM-2 1.0, D2 ag-2 -1.9 and D2 antagonist 2.2.
`COc1cc(C#Cc2c(-c3ccccc3OC)oc3ccccc23)cc(OC)c1` gave D2 ag-1 -7.9, D2 PAM-1 -2.4, D2 PAM-2 4.3, D2 ag-2 2.5, D2 antagonist 0.0, D3 ag -1.6% and D2 ag-3 2.2%.
O=C(CSc1ncn[nH]1)N1N=C2/C(=C/c3ccccc3)CCCC2C1c1ccccc1 (stereo unspecified) was read as D2 ag-1 11.7, D2 PAM-1 9.4, D2 PAM-2 -13.6, D2 ag-2 41.3*, D2 antagonist 33.3*, D3 ag 6.3% and D2 ag-3 inconclusive.
For CCCC(=O)N1CCN(Cc2ccc3c(c2)OCO3)CC1 the results were D2 ag-1 4.8, D2 PAM-1 7.9, D2 PAM-2 -32.5, D2 ag-2 60.8*, D2 antagonist -1.2, D3 ag -10.7% and D2 ag-3 10.4%.
COCc1ccc(-c2ccc3c(c2)c(C#Cc2ccsc2)c(-c2cc(OC)cc(OC)c2)n3C)cc1 was read as D2 ag-1 -0.9, D2 PAM-1 -3.8, D2 PAM-2 -8.4, D2 ag-2 0.8, D2 antagonist -19.9, D3 ag -4.8% and D2 ag-3 -3.5%.
For Cc1c(Cl)cccc1N(CC(=O)NC1CCCCC1)S(C)(=O)=O the results were D2 ag-1 -4.5, D2 PAM-1 -2.7, D2 PAM-2 -23.8, D2 ag-2 72.0*, D2 antagonist -11.9, D3 ag -3.3% and D2 ag-3 -2.5%.
`Cc1ccc(C)c(NC(=O)Cn2c(=O)n(CCC(C)C)c(=O)c3cccnc32)c1` gave D2 PAM-2 -17.6.
COC(=O)c1[nH]c2ccccc2c1NC(=O)CN1CCN(C(=O)c2ccco2)CC1 was read as D2 ag-1 inconclusive, D2 PAM-1 9.4, D2 PAM-2 -19.4, D2 ag-2 58.1*, D2 antagonist 20.6, D3 ag inconclusive and D2 ag-3 19.5%.
Screening CCC(C)N(NC(C)=O)c1nc(Cl)nc(NC(C)(C)C)n1 (stereo unspecified) returned D2 ag-1 -1.4, D2 PAM-1 3.4, D2 PAM-2 -23.6, D2 ag-2 80.3*, D2 antagonist 11.1, D3 ag -0.6% and D2 ag-3 -2.6%.
`CC(C)c1ccc(OCC(=O)Nc2cc(-c3ccccc3)no2)cc1` gave D2 PAM-2 7.3 and D2 ag-2 -0.8.
Screening CCN1CCCC1CNC(=O)c1cc(OC)c(OC)c(OC)c1 (stereo unspecified) returned D2 ag-1 0.3, D2 PAM-1 -37.1, D2 PAM-2 -21.4, D2 ag-2 0.5 and D2 antagonist -18.6.
`O=C(CCN1CCN(c2ccccc2)CC1)N/N=C/c1ccc([N+](=O)[O-])o1` gave D2 ag-1 inconclusive, D2 PAM-1 6.3, D2 PAM-2 -18.4, D2 ag-2 86.5*, D2 antagonist 69.9*, D3 ag 0.4% and D2 ag-3 11.2µM*.
CC(C)CCNC(=O)C(=O)Nc1c2c(nn1-c1ccc(Cl)cc1)CSC2 was read as D2 PAM-2 -5.0.
`O=C(CNC(=O)c1ccco1)NCC(=O)OCc1c(F)cccc1Cl` gave D2 ag-1 1.6, D2 PAM-1 3.6, D2 PAM-2 13.2, D2 ag-2 0.9 and D2 antagonist -1.5.
